A short description of experiment [1]: qHTS assay to identify small molecule antagonists of the estrogen related receptor (ERR) signaling pathway from Tox21 library - cell viability counter screen (AID 1224834). Also: nearly all actives have a fitted effect of over 30% in size. Also: potency is read from the fitted curve at half-maximal effect. The gist of the method: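 CellTiter-Fluor fluorescence, read after 30 min at 37 C, measures viability of ERR cells. Cells plated at 2,000/well and incubated 6 h before pin-tool compound addition, then exposed 17.5 hours at 37 C.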
On the technique in general: In qHTS, concentration-response curves come from the screen itself.

For experiment [2], the target named is Luciferin 4-monooxygenase (Photinus pyralis) (UniProt P08659). Description: qHTS assay to identify small molecule inhibitors of firefly luciferase (AID 1224835). Also: nearly all actives have a fitted effect of over 25% in size. Also: potency is read from the fitted curve at half-maximal effect. The procedure, abridged:
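Inhibition of purified Photinus luciferase is measured by luminescence. Substrate levels (D-luciferin, ATP) sit at their KM values. Each compound is tested in a concentration series.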

Experiment [3] in a line: qHTS assay to identify small molecule agonists of the constitutive androstane receptor (CAR) signaling pathway - cell viability counter screen (AID 1224836). Also: nearly all actives have a fitted effect of over 45% in size. Also: potency is read from the fitted curve at half-maximal effect. The gist of the method: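 23 h treatment, 37 C, 5% CO2. Cell line: HepG2 stably expressing hCAR with a CYP2B6-2.2kb construct. Co-treatment: PK11195, 0.75 uM final. Read-out: CellTiter-Fluor fluorescence intensity.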

Experiment [4] can be described thus: qHTS assay to identify small molecule antagonists of the constitutive androstane receptor (CAR) signaling pathway - cell viability counter screen (AID 1224837). Also: nearly all actives have a fitted effect of over 45% in size. Also: potency is read from the fitted curve at half-maximal effect. The procedure, abridged: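 Cytotoxicity counter-screen: CellTiter-Fluor fluorescence after 23 h compound exposure (15-point qHTS) in double-stable HepG2-CYP2B6-hCAR cells, with 50 nM CITCO added.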
Experiment [5] addresses Nuclear receptor subfamily 1 group I member 3 (Homo sapiens) (UniProt Q14994). Description: qHTS assay to identify small molecule antagonists of the constitutive androstane receptor (CAR) signaling pathway (AID 1224838).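 Also: HepG2 cells stably expressing hCAR with CYP2B6 luciferase reporter stimulated by CITCO; nearly all actives have a fitted effect of over 40% in size.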 Also: potency is read from the fitted curve at half-maximal effect. The gist of the method:
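Antagonism measured as luciferase signal (ONE-Glo, 30 min, room temperature) in CAR-stimulated cells: HepG2-CYP2B6-hCAR double-stable line exposed 24 hr at 37 C to compound in a 15-point series plus 50 nM CITCO.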

For experiment [6] the target is unchanged. Description: qHTS assay to identify small molecule agonists of the constitutive androstane receptor (CAR) signaling pathway (AID 1224839). Also: nearly all actives have a fitted effect of over 15% in size. Also: potency is read from the fitted curve at half-maximal effect. The gist of the method: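 Compounds tested at 15 concentrations on HepG2 cells stably harbouring hCAR and CYP2B6-2.2kb reporter constructs, co-treated with PK11195 (0.75 uM final), 24 h at 37 C; luminescent reporter signal quantified.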

A short description of experiment [7]: qHTS assay to identify small molecule antagonists of the estrogen related receptor signaling pathway with the pleiotropic PPARgamma coactivator (PGC) from Tox21 10K library - cell viability counter screen (AID 1224840; active = well fitted cell-killing curve with a large enough effect in the repeat runs, not every such curve was filed as active; also: nearly all actives have a fitted effect of over 40% in size; also: potency is read from the fitted curve at half-maximal effect). The gist of the method: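 Counter-screen for cytotoxicity: after 17.5 h compound exposure at 37 C, CellTiter-Fluor reagent added to PGC/ERR cells for 30 min and fluorescence read. Cells were seeded at 2,000 per well 6 h before dosing.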

Experiment [8] has as its target Thyrotropin receptor (Homo sapiens) (UniProt P16473). Description: qHTS assay to identify small molecule agonists of the thyroid stimulating hormone receptor (TSHR) signaling pathway (AID 1224843; calls by dose curve; also: nearly all actives have a fitted effect of over 45% in size; also: potency is read from the fitted curve at half-maximal effect). The procedure, abridged: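 Agonist activity read as cAMP rise via d2/cryptate HTRF competition, 1 h room-temperature detection, in HEK293 cells expressing TSHR. Fifteen-point titrations, each run in triplicate, with a 30 min room-temperature incubation beforehand.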

Experiment [9] can be described thus: qHTS assay to identify small molecule antagonists of the estrogen related receptor signaling pathway with the pleiotropic PPARgamma coactivator (PGC) from Tox21 10K library (AID 1224841; call rule not given here; also: actives are mostly falling curves and most rising ones were filed inactive; nearly all actives have a fitted effect of over 50% in size; also: potency is read from the fitted curve at half-maximal effect). The gist of the method: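 Luminescence (One-Glo, 30 min at room temperature) after 18 h compound treatment at 37 C of PGC/ERR reporter cells plated at 2,000 cells/well and settled 6 h beforehand.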

The nature of experiment [10]: qHTS assay to identify small molecule agonists of the estrogen related receptor signaling pathway with the pleiotropic PPARgamma coactivator (PGC) from Tox21 10K library (AID 1224842). Also: nearly all actives have a fitted effect of over 15% in size. The procedure, abridged:
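Luminescence from One-Glo (30 min, room temperature) measured after PGC/ERR cells had 18 h at 37 C with pinned compound (23 nL in DMSO). Cells had been seeded at 2,000 per well and pre-incubated 6 h.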

Values joined by “and” are separate entries in the source; they are usually repeats but may differ in a detail not shown here. Equal entries are not always repeated. Results filed as inconclusive are left out. More than one record can exist for a structure, and the calls need not agree. Active and inactive are the calls of the source. Unless noted, calls follow the shape of the dose curve; as a rule, active = well fitted curve in the direction sought with a large enough effect in the repeat runs; inconclusive = weak or mixed curves; inactive = no such curve, though single readings can be large; an effect the other way counts as inactive or inconclusive.

Sequence of Luciferin 4-monooxygenase (Photinus pyralis) (P08659 whole entry, looked up): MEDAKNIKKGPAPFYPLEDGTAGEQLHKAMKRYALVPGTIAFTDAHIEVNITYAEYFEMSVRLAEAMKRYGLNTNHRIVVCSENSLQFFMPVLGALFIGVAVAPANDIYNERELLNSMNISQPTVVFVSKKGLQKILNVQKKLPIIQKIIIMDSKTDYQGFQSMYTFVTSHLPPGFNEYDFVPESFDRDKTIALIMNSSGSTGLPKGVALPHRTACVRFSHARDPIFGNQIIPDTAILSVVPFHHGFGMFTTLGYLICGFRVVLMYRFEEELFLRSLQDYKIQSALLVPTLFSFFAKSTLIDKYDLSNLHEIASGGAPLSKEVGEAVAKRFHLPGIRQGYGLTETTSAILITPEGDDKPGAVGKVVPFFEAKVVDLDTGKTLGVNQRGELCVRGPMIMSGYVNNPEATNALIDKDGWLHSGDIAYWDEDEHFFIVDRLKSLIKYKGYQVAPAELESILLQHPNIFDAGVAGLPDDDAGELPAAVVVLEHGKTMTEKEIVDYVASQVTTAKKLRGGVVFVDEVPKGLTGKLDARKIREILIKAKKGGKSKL
Sequence of Thyrotropin receptor (Homo sapiens) (P16473 whole entry, looked up): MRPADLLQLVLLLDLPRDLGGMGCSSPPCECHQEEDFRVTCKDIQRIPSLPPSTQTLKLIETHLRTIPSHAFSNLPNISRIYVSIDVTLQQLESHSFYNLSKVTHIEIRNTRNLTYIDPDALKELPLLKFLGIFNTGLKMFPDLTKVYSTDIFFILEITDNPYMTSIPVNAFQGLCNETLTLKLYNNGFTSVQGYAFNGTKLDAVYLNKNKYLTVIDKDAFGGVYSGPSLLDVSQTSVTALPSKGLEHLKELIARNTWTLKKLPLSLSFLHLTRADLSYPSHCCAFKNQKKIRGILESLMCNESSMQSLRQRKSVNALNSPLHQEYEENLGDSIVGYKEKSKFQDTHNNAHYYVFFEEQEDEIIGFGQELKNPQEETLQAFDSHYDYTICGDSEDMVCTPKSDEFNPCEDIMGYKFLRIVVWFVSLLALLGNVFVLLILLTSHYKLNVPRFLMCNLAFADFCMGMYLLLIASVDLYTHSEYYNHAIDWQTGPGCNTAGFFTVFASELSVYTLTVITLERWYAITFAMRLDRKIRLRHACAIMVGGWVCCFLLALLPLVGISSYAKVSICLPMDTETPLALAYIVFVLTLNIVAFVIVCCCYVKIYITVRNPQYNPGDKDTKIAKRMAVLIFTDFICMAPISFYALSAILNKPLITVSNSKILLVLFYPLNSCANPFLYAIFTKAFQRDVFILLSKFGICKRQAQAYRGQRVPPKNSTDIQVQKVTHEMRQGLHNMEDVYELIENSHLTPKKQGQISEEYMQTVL
Sequence of Nuclear receptor subfamily 1 group I member 3 (Homo sapiens) (Q14994 whole entry, looked up): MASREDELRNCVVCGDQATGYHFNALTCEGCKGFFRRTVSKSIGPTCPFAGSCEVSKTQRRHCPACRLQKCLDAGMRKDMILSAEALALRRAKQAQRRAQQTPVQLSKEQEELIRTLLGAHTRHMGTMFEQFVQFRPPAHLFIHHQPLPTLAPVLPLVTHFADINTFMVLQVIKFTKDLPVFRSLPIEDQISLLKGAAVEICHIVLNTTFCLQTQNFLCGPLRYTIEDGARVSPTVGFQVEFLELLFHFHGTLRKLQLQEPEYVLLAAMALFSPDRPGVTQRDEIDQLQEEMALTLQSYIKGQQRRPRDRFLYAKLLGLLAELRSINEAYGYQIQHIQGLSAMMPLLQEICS

With `CC(C)(O)C#N`, the Potency result in experiment [1], in experiment [2], in experiment [3], in experiment [4], in experiment [5] and in experiment [6] was “inactive” throughout. The Potency entry in [7] and in experiment [8] was “inactive” throughout.
With `O=C1Nc2ccc(Cl)cc2C(c2ccccc2)=NC1O` (centres undefined), the Potency entry in experiment [1], in experiment [2], in experiment [3], in [4], in experiment [5] and in experiment [6] was “inactive” throughout. Further, the Potency entry in experiment [7], in [9], in experiment [10] and in [8] was “inactive” each time.
Consider `Nc1ncn[nH]1`, for which the Potency entry in [1], in experiment [2], in [3], in experiment [4], in experiment [5] and in experiment [6] was “inactive” in each case. For the same molecule, the Potency entry in experiment [7] and in experiment [8] was “inactive” each time.
On to `Oc1ccc(Cl)cc1Cl`, for which the Potency result in experiment [1], in experiment [2], in [3], in experiment [4], in experiment [5] and in [6] was “inactive” each time. Moreover, the Potency entry in experiment [7], in [9] and in experiment [10] was “inactive” throughout.
As for `C=CC(=O)OCC(CC)(COC(=O)C=C)COC(=O)C=C`, the Potency in [1] is 15.8 µM (active) and 17.2 µM (active); in experiment [3], 35.3 µM (active) and 30.6 µM (active); in [4], 28 µM (active) and 19.3 µM (active); in [5] it was 28 µM (active) and 21.7 µM (active); in [7], 8.87 µM (active) and 12.2 µM (active); in experiment [9] it was 17.7 µM (active) and 21.7 µM (active). The Potency in [8] was 11.2 µM (active) and 15.4 µM (active). Moreover, the Potency result in [2], in [6] and in experiment [10] was “inactive” each time.
As to `Clc1cccc(Cl)c1`, the Potency result in experiment [1], in experiment [2], in experiment [3], in experiment [4], in experiment [5] and in experiment [6] was “inactive” in each case. In addition, the Potency result in experiment [7], in [9], in experiment [10] and in experiment [8] was “inactive” each time.
For `CCOP(=O)(OCC)OCC`, the Potency result in experiment [1], in experiment [2], in experiment [3], in experiment [4], in experiment [5] and in [6] was “inactive” each time. Also, the Potency result in [7], in [9], in experiment [10] and in experiment [8] was “inactive” each time.
Consider `CCCCCCCC[N+](C)(CCCCCCCC)CCCCCCCC`, for which the Potency in experiment [1] was 17.2 µM (active) and 1.72 µM (active) and 21.7 µM (active); in [3], 17.2 µM (active) and 7.7 µM (active) and 48.6 µM (active); in [4], 19.3 µM (active) and 13.7 µM (active) and 17.2 µM (active); in experiment [5], 17.2 µM (active) and 15.4 µM (active); in experiment [7], 9.67 µM (active) and 1.37 µM (active) and 13.7 µM (active). The Potency result in experiment [2] and in experiment [6] was “inactive” each time.
Take `OCCOCCO`: the Potency entry in experiment [1], in experiment [2], in experiment [3], in experiment [4], in experiment [5] and in [6] was “inactive” each time. Besides, the Potency result in experiment [7] is “inactive”.
`C[C@]12CCC(=O)C=C1CC[C@@H]1[C@@H]2CC[C@@]2(C)[C@H]1CC[C@]2(C)O`: the Potency entry in [1], in [2], in experiment [3], in [4], in experiment [5] and in experiment [6] was “inactive” each time. Also, the Potency result in experiment [7] and in experiment [8] was “inactive” in each case.
As for `ClC(Cl)(Cl)c1ccccc1`, the Potency entry in experiment [1], in experiment [2], in experiment [3], in experiment [4], in [5] and in experiment [6] was “inactive” each time. Also, the Potency entry in experiment [7] and in experiment [8] was “inactive” throughout.
With `C[N+](C)(C)CC(=O)[O-]`, the Potency result in experiment [1], in experiment [2], in [3] and in [4] was “inactive” each time.
Regarding `ClC(Cl)(Cl)Br`, the Potency entry in [1], in experiment [2], in experiment [3], in [4], in experiment [5] and in [6] was “inactive” each time. In addition, the Potency entry in [7] and in [8] was “inactive” throughout.
For the molecule `CC1(C)Cc2cccc(O)c2O1`, the Potency entry in experiment [1], in experiment [2], in experiment [3], in [4], in experiment [5] and in experiment [6] was “inactive” throughout. Besides, the Potency result in experiment [7] and in experiment [8] was “inactive” throughout.
As for `CC1(C)C(C(=O)OC(C#N)c2cccc(Oc3ccccc3)c2)C1(C)C` (centres undefined), the Potency result in experiment [1], in experiment [2], in [3], in experiment [4], in [5] and in [7] was “inactive” in each case. The Potency entry in experiment [10] is “inactive”. The Potency in experiment [6] was 12.3 µM (active) and 24.3 µM (active); in experiment [9], 27.5 µM (active).
As to `CNC(=O)Oc1cccc2c1OC(C)(C)C2`, the Potency entry in experiment [1], in [2], in experiment [3], in experiment [4], in [5] and in experiment [6] was “inactive” each time. The Potency entry in [7], in experiment [9], in [10] and in experiment [8] was “inactive” in each case.
Regarding `CC(C)Nc1nc(Cl)nc(NC(C)C)n1`, the Potency entry in experiment [1], in experiment [2], in experiment [3], in experiment [4], in experiment [5] and in [6] was “inactive” each time. Moreover, the Potency result in experiment [9], in experiment [10] and in experiment [8] was “inactive” in each case.
Regarding `COP(=S)(OC)Oc1ccc(Sc2ccc(OP(=S)(OC)OC)cc2)cc1`, the Potency result in experiment [1], in experiment [3], in [4], in experiment [5], in experiment [9] and in experiment [10] was “inactive” in each case. For the same molecule, the Potency entry in experiment [8] is “inactive”. The Potency in [2] is 31.7 µM (active) and inactive; in experiment [6], 61.1 µM (active) and inactive.
Take `CC[n+]1c(-c2ccccc2)c2cc(N)ccc2c2ccc(N)cc21`: the Potency is 24.2 µM (active) and 6.68 µM (active) in experiment [1]; 48.3 µM (active) in [3]; 30.5 µM (active) in [4]; 21.6 µM (active) and 13.3 µM (active) in experiment [5]. The Potency entry in experiment [2] and in [6] was “inactive” in each case.
For `CN(C)c1nc(=O)n(C2CCCCC2)c(=O)n1C`, the Potency entry in experiment [1], in experiment [2], in experiment [3], in [4], in experiment [5] and in [6] was “inactive” each time. Also, the Potency entry in experiment [7] and in experiment [8] was “inactive” in each case.
Regarding `COc1ccc(O)c(C(C)(C)C)c1`, the Potency entry in [1], in experiment [2], in experiment [3], in experiment [4], in experiment [5] and in [6] was “inactive” in each case. In addition, in experiment [7], the Potency result is “inactive”.
As to `CNC(=S)S`, the Potency entry in experiment [1], in experiment [2], in [3], in [4], in experiment [5] and in [6] was “inactive” each time. The Potency entry in [7] and in experiment [8] was “inactive” in each case.
Consider `C[N+](C)(C)C`, for which the Potency entry in experiment [1], in [2], in [3], in [4], in experiment [5] and in [6] was “inactive” throughout. The Potency entry in experiment [7] and in [8] was “inactive” in each case.

These data come from PubChem BioAssay (Tox21).
